Screening results (PubChem)
An excerpt weighted towards active compounds, which were near 19% of everything screened.
TDP1 cell CPT: qHTS for Inhibitors of human tyrosyl-DNA phosphodiesterase 1 (TDP1): qHTS in cells in presence of CPT; chicken DT40 Tdp1-/-;hTDP1 cells + 20 nM CPT, ATP luminescence, 48 h; Potency, µM (highest dose often 46.2 µM), usual class: inhibitors; 420,000 compounds, 12% hits; AID 686979, 2013; note: nearly all actives have a fitted effect of over 55% in size
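Chicken DT40 Tdp1-/- cells complemented with human TDP1, 400 cells/well, exposed to compounds plus 20 nM camptothecin for at least 48 h at 37 C; viability read as ATP content by CellTiter-Glo luminescence.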
IL1B secr inh: qHTS for Inhibitors of Inflammasome Signaling: IL-1-beta AlphaLISA Primary Screen; THP-1 LPS/ATP IL-1B secretion, AlphaLISA, 16 h; stronger effect = lower value; activity change, % at 57.5 µM; 360,000 compounds, 4.7% hits; in the data active = activity change below about -50%; inconclusive = mostly about -30% to -49%
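Secreted IL-1B measured by AlphaLISA bead assay after 16 h compound exposure of THP-1 cells; compounds (final up to 57.5 uM) added 1 h before LPS (250 ng/mL) and ATP (1.25 mM) stimulation; lower signal means less secretion.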
DT40 TDP1 no CPT: qHTS for Inhibitors of human tyrosyl-DNA phosphodiesterase 1 (TDP1): qHTS in cells in absence of CPT; DT40 Tdp1-/- hTDP1 cells, no CPT, ATP luminescence, 48 h; Potency, µM (doses to about 46.2 µM), most hits filed as inhibitors; 420,000 compounds, 15% hits; AID 686978, 2013; note: nearly all actives have a fitted effect of over 55% in size
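Compound effects on proliferation are scored in DT40 Tdp1-/-;hTDP1 cells in the absence of CPT. ATP levels (CellTiter-Glo luminescence) are recorded after a ≥48 hr, 37 °C incubation.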
HT1080 IDH1KD tx: qHTS for induction of synthetic lethality in tumor cells producing 2HG: qHTS for the HT-1080-IDH1KD cell line | 360,000 compounds, 2% hits | HT-1080 IDH1 knockdown viability, ATP luminescence, 48 h | AID 686971, 2013 | Potency, µM (titrated, usually from 46.1 µM), hits mostly cytotoxic
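In this qHTS, HT-1080 cells depleted of IDH1 are exposed for 48 h at 37 °C to compound titrations. Toxicity is scored from CellTiter-Glo luminescence, with DMSO as full viability and medium alone as none.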
ELG1 repair inh: qHTS screen for small molecules that inhibit ELG1-dependent DNA repair in human embryonic kidney (HEK293T) cells expressing luciferase-tagged ELG1. HEK293T ELG1-luciferase reporter, luminescence, 16 h; DNA damage induced by 5-fluorouridine. Potency, µM (doses to about 46.1 µM), hits mostly inhibitors. 330,000 compounds, 2.3% hits. AID 504467, 2011; note: nearly all actives have a fitted effect of over 55% in size
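Quantitative HTS, concentration-response format. 2,000 cells/well co-treated with 5-fluorouridine and compound, 16 hr in 5% CO2 at 37 °C; ONE-Glo luminescence read after 30 min.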
HT1080NT lethal: qHTS for induction of synthetic lethality in tumor cells producing 2HG: qHTS for the HT-1080-NT fibrosarcoma cell line; HT-1080-NT fibrosarcoma viability, CellTiter-Glo ATP luminescence, 48 h; Potency, µM (series often up to 46.1 µM), usual class: cytotoxic; 360,000 compounds, 1.6% hits; AID 686970, 2013;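 note: NT is the 2HG producing partner of a matched IDH1 knockdown line; nearly all actives have a fitted effect of over 55% in size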
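Luminescent CellTiter-Glo readout after 48 hours of compound exposure at 37 degrees C defined viability of HT-1080-NT cells. Activity was normalized to DMSO wells and cell-free media wells; concentration-response curves were fitted and assigned curve classes.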
Hits are given with their value; 0 = inactive; ? = inconclusive; - = no result given; [ ] = dose if it differs, or a comment. Unless noted, calls come from the whole dose curve; as a rule, active = well fitted curve in the direction sought with a large enough effect; inconclusive = small, poorly fitted or top-dose-only effect, or another doubt; inactive = no such curve, though single readings can be large; an effect the other way counts as inactive or inconclusive.

SMILES | TDP1 cell CPT | IL1B secr inh | DT40 TDP1 no CPT | HT1080 IDH1KD tx | ELG1 repair inh | HT1080NT lethal
NNc1ncnc2c1cnn2-c1ccccc1 | ? | 0 | ? | ? | 0 | ?
COc1ccc(C(=O)NCc2ccc3c(c2)CCN3C(=O)c2ccccc2)cc1 | 23µM | - | 23µM | - | - | -
S=C(Nc1ccc(Br)cc1Cl)NN1CCOCC1 | 0 | 0 | 0 | 0 | 0 | 0
COc1ccc(-c2cn(-c3ccc(C)c(Cl)c3)c(=S)[nH]2)cc1OC | ? | ? | ? | 0 | 0 | 0
Cc1cc(C)nc(Sc2ncnc3c2oc2ccccc23)n1 | ? | 0 | 23µM | 0 | ? | 0
COc1ccc(C2CCCN2C(=S)Nc2ccc(C)c(C)c2)cc1OC (stereo not drawn) | 0 | 0 | ? | 0 | 26µM | 0
CN(C)S(=O)(=O)c1ccc(Cl)c(NC(=O)COC(=O)CNS(=O)(=O)c2c(F)cccc2F)c1 | 0 | 0 | 0 | 0 | - | 0
CCOc1ccc(-c2nc(N)ncc2Oc2ccc(OC)cc2)c(O)c1 | 0 | -87 | 0 | ? | 0 | 23µM
CC(=O)N1CCc2c(sc(NC(=O)CSc3ccccc3)c2-c2nc3ccccc3s2)C1 | 13µM | - | 10.3µM | - | - | -
C=CC[C@@H](CC(=O)NCCO)C(=O)N[C@@H](C)COC(=O)[C@@H](CC=C)Cc1ccc(F)cc1 | 0 | 0 | 0 | 0 | 0 | 0
O=C(CN1CCN(c2cccc(C(F)(F)F)c2)CC1)NCc1ccccc1 | 0 | -55 | ? | 0 | 0 | 0
Cc1c(C(=O)N2CCOCC2)c(S(=O)(=O)Nc2ccccc2)c(C)n1C | 0 | 0 | 0 | 0 | 0 | 0
Cc1cc(Cl)c(S(=O)(=O)N2CCCC2)cc1OCC(N)=O | 0 | 0 | 0 | 0 | 0 | 0
COCCN1C(=O)CCC1(C)c1nnnn1-c1ccc2c(c1)OCCO2 (stereo not drawn) | 0 | 0 | 0 | 0 | - | 0
C[C@H]1CN=C(N(C)C)N1CCc1ccccc1 | 0 | 0 | 0 | 0 | 0 | 0
Cc1c2ccncc2cc2c1[nH]c1ccccc12 | 5.8µM | -96 | 6.5µM | 13µM | - | 18µM
Cc1ccc(C(=O)C[n+]2ccc(Cc3ccccc3)cc2)cc1 | 5.8µM | ? | 5.8µM | 0 | 7.3µM | 0
COc1ccc2oc(C(=O)N3CCN(c4ncccn4)CC3)c(C)c2c1 | 0 | 0 | 0 | 0 | 0 | 0
COc1ccc(C2(C)NC(=O)N(CC(=O)NC(C)c3ccc(CC(C)C)cc3)C2=O)cc1 (stereo not drawn) | ? | 0 | ? | 0 | ? | 0
COCC1CCN(Cc2cn[nH]c2-c2ccc(OC)c(F)c2)C1 (stereo not drawn) | 0 | 0 | 0 | 0 | 0 | 0
COCCN1CCn2c(nc3cc(NC(=O)c4ccc(OC)cc4)ccc32)C1 | 21µM | 0 | 21µM | 0 | 0 | 0
COc1ccccc1CN(C)C(=O)c1cccc(S(=O)(=O)N2CCN(Cc3ccccc3)CC2)c1 | ? | -54 | ? | 0 | 0 | 0
CSc1ncccc1C(=O)NCC1Cc2cc(-c3cnccn3)ccc2O1 (stereo not drawn) | 0[9.04 µM] | - | 0 | - | - | -
CC1=C(C(=O)Nc2cc(C(=O)N3CCN(c4ccc(Cl)cc4)CC3)ccc2C)SCCO1 | 18µM | 0 | 15µM | 0 | - | 0
COc1cc(OC)cc(C(=O)Nc2nc(CC(=O)NCCc3ccccc3)cs2)c1 | ? | ? | ? | 0 | ? | 0
SMILES | TDP1 cell CPT | IL1B secr inh | DT40 TDP1 no CPT | HT1080 IDH1KD tx | ELG1 repair inh | HT1080NT lethal
Cc1ccc(C)c(CN2C(=O)CSc3ccc(C(=O)NCc4ccccc4)cc32)c1 | 10µM | - | 16µM | - | - | -
O=C(CC1NC(=S)NC1=O)c1ccc(Cl)cc1 (stereo not drawn) | 0 | 0 | 0 | 0 | 0 | ?
Cc1cccc(CSc2ccc3nnc(-c4ccccn4)n3n2)c1 | ? | 0 | ? | 0 | 0 | 0
CC1(C)C2CCC1(CS(=O)(=O)NCc1ccc(C(F)(F)F)cc1)C(=O)C2 (stereo not drawn) | ? | 0 | 12µM | 0 | ? | 0
O=C(NCc1ccc(Cl)c(Cl)c1)c1ccc2c(c1)OCO2 | 0 | 0 | 0 | ? | 0 | ?
CC(C)C(NS(=O)(=O)c1cccc(C(F)(F)F)c1)C(=O)N1CCc2ccccc2C1 (stereo not drawn) | ? | 0 | 0 | 0 | 0 | 0
CCn1c2ccccc2c2cc(NC(=O)c3cccc([N+](=O)[O-])c3C)ccc21 | ? | 0 | 15µM | 13µM | ? | 23µM
CC(C)Nc1nc(NCCOc2ccccc2Cl)c2sc(-c3ccccc3)cc2n1 | 6.5µM | -103 | 6.5µM | ? | - | ?
O=C(c1cccc(F)c1)N1CCCN(C(=O)c2cccc(F)c2)CC1 | 0 | 0 | 0 | 0 | 0 | 0
COc1ccc(OC)c(/C=C/C(=O)OCC(=O)N2CCCC2)c1 | 0 | 0 | 0 | 0 | 0 | 0
c1cncc(CNc2ncnc3ccc(-c4ccc5c(c4)OCO5)cc23)c1 | - | - | - | - | 0 | -
O=c1[nH]c2ccccc2nc1-c1nnnn1Cc1ccccc1 | 0 | 0 | 0 | 0 | - | 0
O=C(/C=C/c1cccnc1)c1ccc(NC(=O)c2cccc(Br)c2)cc1 | 7.1µM | 0 | 3.2µM | 0 | ? | 0
CCOC(=O)c1ccc(NS(=O)(=O)c2ccc3c(c2)OCCO3)cc1 | 13µM | - | 29µM | - | - | -
COc1ccccc1N(C)S(=O)(=O)c1ccc(Cl)c(C(=O)NCC2(N(C)C)CCCCC2)c1 | ? | ? | 8.2µM | 0 | ? | 0
Cc1cccc(C)c1NC(=O)CN1CCN(C(=O)CN2C(=O)NC3(CCCCC3C)C2=O)CC1 (stereo not drawn) | 0 | 0 | 0 | 0 | 0 | 0
O=C(CCCN1C(=O)c2ccccc2C1=O)Nc1ccc2c(c1)OCCO2 | 0 | 0 | 0 | 0 | 0 | 0
COc1cc(/C=C(\C#N)c2nc3ccccc3[nH]2)ccc1OCc1cccc(C(F)(F)F)c1 | 12µM | - | 9.2µM | - | - | -
COc1cccc(-c2nc3n(n2)CCc2ccccc2-3)c1 | ? | 0 | ? | 0 | - | 0
O=C(CCC(=O)N1CCOc2ccccc21)NCCN1CCOCC1 | 0 | 0 | 0 | 0 | 0 | 0
Cc1cc(/N=C/C=C2/N(C)c3ccccc3C2(C)C)n(CCC#N)n1 | 8.2µM | ? | 6.5µM | ? | - | 0
Cc1cc(C)cc(OCC(=O)OC(C)C(=O)Nc2ccc(Cl)cn2)c1 (stereo not drawn) | 0 | 0 | 0 | 0 | ? | 0
CC1CCC(C(C)C)C(NC(=O)c2ccncc2)C1 (stereo not drawn) | 0 | 0 | 0 | 0 | - | ?
CCCc1nc2sc3ccccc3c(=O)c2c(=O)n1Cc1ccc(OC)cc1 | 13µM | 0 | 20.6µM | 0 | 23.1µM | 0
CC(C)c1ccc(NC(=O)c2cc(S(=O)(=O)NCC3COc4ccccc4O3)ccc2F)cc1 (stereo not drawn) | 23.1µM | -68.7 | 18.4µM | ? | ? | ?
